Read-out in assay [1]: solute carrier (SLCO1B1), SLCO1B1 (gene 10599)
The assay is described as follows: LTEA_HepaRG_SLCO1B1: Life Technologies and Expression Analysis (LTEA) Assay for solute carrier (SLCO1B1) using HepaRG (AID 2283530; active = hit-call score of the fitted dose curve at least 0.9, where 1 is the maximum; inactive = score below 0.9). Conditions: mRNA level, 48 h; actives raise or lower the signal. In short, it runs like this:
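Differentiated human HepaRG cells were exposed for 48 h in serum-free induction medium to eight half-log concentrations, top 100 uM, in 0.5% DMSO. SLCO1B1 mRNA was measured by qRT-PCR, normalized to ACTB, GAPDH and POLR2A, and fitted bidirectionally against DMSO.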

Read-out in assay [2]: sulfotransferase 2A1 (SULT2A1), SULT2A1 (gene 6822)
The assay is described as follows: LTEA_HepaRG_SULT2A1: Life Technologies and Expression Analysis (LTEA) Assay for sulfotransferase 2A1 (SULT2A1) using HepaRG (AID 2283531; active = hit-call score of the fitted dose curve at least 0.9, where 1 is the maximum; inactive = score below 0.9). Conditions: mRNA level, 48 h; actives raise or lower the signal. The essentials: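 HepaRG human liver cells, 48 h exposure in serum-free induction medium to 8 half-log concentrations topping at 100 µM (0.5% DMSO), duplicate wells. SULT2A1 mRNA measured by TaqMan qRT-PCR, normalized to ACTB/GAPDH/POLR2A; bidirectional fit against DMSO.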

Read-out in assay [3]: Transforming Growth Factor (TGFA), TGFA (gene 7039)
The assay is described as follows: LTEA_HepaRG_TGFA: Life Technologies and Expression Analysis (LTEA) Assay for Transforming Growth Factor (TGFA) using HepaRG (AID 2283532; active = hit-call score of the fitted dose curve at least 0.9, where 1 is the maximum; inactive = score below 0.9). Conditions: mRNA level, 48 h; actives raise or lower the signal. The essentials:
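Differentiated human HepaRG cells, plated 48 h then switched to serum-free induction medium, were exposed in duplicate for 48 h to 8-point half-log series from 100 uM in 0.5% DMSO. TGFA mRNA measured by qRT-PCR, normalized to ACTB/GAPDH/POLR2A, bidirectional fit versus DMSO.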

Read-out in assay [4]: Transforming Growth Factor (TGFB1), TGFB1 (gene 7040)
The assay is described as follows: LTEA_HepaRG_TGFB1: Life Technologies and Expression Analysis (LTEA) Assay for Transforming Growth Factor (TGFB1) Transporter using HepaRG (AID 2283533; active = hit-call score of the fitted dose curve at least 0.9, where 1 is the maximum; inactive = score below 0.9). Conditions: mRNA level, 48 h; actives raise or lower the signal. In short, it runs like this: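 Differentiated HepaRG cells exposed 48 hr in serum-free induction medium to eight half-log concentrations up to 100 uM (0.5% DMSO), duplicate; TGFB1 mRNA by TaqMan qRT-PCR normalised to ACTB, GAPDH, POLR2A; bidirectional fit against DMSO.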

Read-out in assay [5]: Tumor necrosis factor receptor 1 (TNFRSF1A), TNFRSF1A (gene 7132)
Briefly: LTEA_HepaRG_TNFRSF1A: Life Technologies and Expression Analysis (LTEA) Assay for Tumor necrosis factor receptor 1 (TNFRSF1A) using HepaRG (AID 2283535; active = hit-call score of the fitted dose curve at least 0.9, where 1 is the maximum; inactive = score below 0.9). Conditions: mRNA level, 48 h; actives raise or lower the signal. The essentials:
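Differentiated HepaRG cells in serum-free induction medium, exposed 48 h in duplicate to 8 half-log concentrations up to 100 uM in 0.5% DMSO. TNFRSF1A mRNA by Fluidigm TaqMan qRT-PCR, normalized to ACTB, GAPDH, POLR2A; bidirectional fit.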

Read-out in assay [6]: Thyroid Hormone Responsive (THRSP), THRSP (gene 7069)
The assay is described as follows: LTEA_HepaRG_THRSP: Life Technologies and Expression Analysis (LTEA) Assay for Thyroid Hormone Responsive (THRSP) using HepaRG (AID 2283536; active = hit-call score of the fitted dose curve at least 0.9, where 1 is the maximum; inactive = score below 0.9). Conditions: mRNA level, 48 h; actives raise or lower the signal. The essentials: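 Differentiated human HepaRG cells were exposed in duplicate for 48 h in serum-free induction medium to eight concentrations (top 100 uM, half-log steps, 0.5% DMSO). Expression was quantified by TaqMan qRT-PCR, normalized to ACTB, GAPDH and POLR2A, with bidirectional fitting against DMSO.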

Read-out in assay [7]: UDP glucuronosyltransferase (UGT1A1), UGT1A1 (gene 54658)
The assay is described as follows: LTEA_HepaRG_UGT1A1: Life Technologies and Expression Analysis (LTEA) Assay for UDP glucuronosyltransferase (UGT1A1) using HepaRG (AID 2283538; active = hit-call score of the fitted dose curve at least 0.9, where 1 is the maximum; inactive = score below 0.9). Conditions: mRNA level, 48 h; actives raise or lower the signal. In short, it runs like this:
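Human liver HepaRG cultures receive test chemical for 48 h, up to 100 uM in 0.5% DMSO, with phenobarbital induction controls. UGT1A1 mRNA is measured by qRT-PCR and normalized to ACTB, GAPDH and POLR2A.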

Read-out in assay [8]: UDP glucuronosyltransferase (UGT1A6), UGT1A6 (gene 54578)
The assay is described as follows: LTEA_HepaRG_UGT1A6: Life Technologies and Expression Analysis (LTEA) Assay for UDP glucuronosyltransferase (UGT1A6) using HepaRG (AID 2283539; active = hit-call score of the fitted dose curve at least 0.9, where 1 is the maximum; inactive = score below 0.9). Conditions: mRNA level, 48 h; actives raise or lower the signal. The essentials: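 Differentiated HepaRG cells, ~100,000/well, were exposed for 48 h in serum-free induction medium with 0.5% DMSO to 8-point half-log series topping at 100 uM, in duplicate. mRNA measured by Fluidigm TaqMan qRT-PCR, normalized to ACTB, GAPDH and POLR2A.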

Read-out in assay [9]: X-box binding protein 1 (XBP1), XBP1 (gene 7494)
Briefly: LTEA_HepaRG_XBP1: Life Technologies and Expression Analysis (LTEA) Assay for X-box binding protein 1 (XBP1) using HepaRG (AID 2283540; active = hit-call score of the fitted dose curve at least 0.9, where 1 is the maximum; inactive = score below 0.9). Conditions: mRNA level, 48 h; actives raise or lower the signal. In short, it runs like this: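 Differentiated human HepaRG cells in serum-free induction medium exposed 48 h in duplicate to eight half-log concentrations up to 100 uM in 0.5% DMSO. XBP1 mRNA measured by Fluidigm TaqMan qRT-PCR, normalized to ACTB, GAPDH, POLR2A; bidirectional fitting against DMSO.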

Assay [10] is described as follows: LTEA_HepaRG_LDH_cytotoxicity: Cytotoxicity Assessment in the Life Technologies and Expression Analysis (LTEA) Assay (AID 2283563).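 Also: LDH activity released into spent culture medium as a marker of cell death.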 In short, it runs like this:
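Differentiated HepaRG cells in serum-free induction medium, exposed 48 h in duplicate to 8 half-log concentrations up to 100 uM in 0.5% DMSO. Cytotoxicity from LDH measured in spent medium, fit relative to DMSO.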

The nature of assay [11]: ATG_XTT_Cytotoxicity: Cytotoxicity Assessment in the Attagene TRANS-FACTORIAL HepG2 Assay (AID 2283584).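 Also: XTT signal for cell number as viability in transfected HepG2 cells; cells exposed to compound for 24 h before reading; active means loss of viability signal versus DMSO baseline.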 The essentials: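 HepG2 cells transiently transfected with GAL4-UAS multiple reporter units, dosed 24 h; cytotoxicity read by XTT as loss of signal versus DMSO baseline.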
The nature of assay [12]: TOX21_p53_BLA_p2_viability: Viability Assessment in the Tox21 HCT-116 p53 Agonism Beta-lactamase Assay, Phase 2 (AID 2283591).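 Also: compound exposure lasted 16 h at 37 °C; actives lower the ATP signal meaning cytotoxicity.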 In short, it runs like this: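 HCT-116 p53-bla cells (4000/well) rested 5 h at 37C, then received compounds in DMSO (217-fold dilution) for 16 h at 37C, 5% CO2. After the CCF4 read, CellTiter-Glo was added; ATP luminescence was read after 30 min at room temperature.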

For assay [13], the target named is Cellular tumor antigen p53 (Homo sapiens) (UniProt P04637). Briefly: TOX21_p53_BLA_p2_ratio: Tox21 HCT-116 p53 Agonism Beta-lactamase Assay, Ratio, Phase 2 (AID 2283592). The essentials:
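HCT-116 cells with p53-responsive beta-lactamase reporter, 4000 cells/well, preincubated 5 h, then compound in DMSO (217-fold dilution) for 16 h at 37C. CCF4-AM substrate 2 h at room temperature; 460/530 nm emission ratio fitted upward versus DMSO.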

Assay [14] in a line: TOX21_p53_BLA_p3_viability: Viability Assessment in the Tox21 HCT-116 p53 Agonism Beta-lactamase Assay, Phase 3 (AID 2283593).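 Also: cells exposed to compound for 16 h before reading.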 In short, it runs like this: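 HCT-116 cells (4000/well) rested 5 h at 37C, then got DMSO compounds by pin tool (217-fold dilution) for 16 h at 37C, 5% CO2. After the bla read, CellTiter-Glo was added and luminescence read at 30 min, room temperature.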

In assay [15] the target is Cellular tumor antigen p53 (Homo sapiens) (UniProt P04637). The assay is described as follows: TOX21_p53_BLA_p3_ratio: Tox21 HCT-116 p53 Agonism Beta-lactamase Assay, Ratio, Phase 3 (AID 2283596). In short, it runs like this:
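HCT116 p53-bla cells (4000/well) given compound in DMSO (217-fold dilution) after 5 h, incubated 16 h at 37C. CCF4-AM substrate 2 h at room temperature; 460/530 nm emission ratio, gain fitted against DMSO.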

A short description of assay [16]: TOX21_p53_BLA_p4_viability: Viability Assessment in the Tox21 HCT-116 p53 Agonism Beta-lactamase Assay, Phase 4 (AID 2283597).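 Also: hits lower the luminescence signal meaning cytotoxicity.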 In short, it runs like this:
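HCT-116 p53-bla cells, 4000/well, dosed after 5 h attachment and incubated 16 h at 37 °C, 5% CO2. Viability from CellTiter-Glo ATP luminescence after 30 min at room temperature, taken after the beta-lactamase read; loss of signal indicates cytotoxicity.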

In assay [17] the target is Cellular tumor antigen p53 (Homo sapiens) (UniProt P04637). The assay is described as follows: TOX21_p53_BLA_p5_ratio: Tox21 HCT-116 p53 Agonism Beta-lactamase Assay, Ratio, Phase 5 (AID 2283599). In short, it runs like this: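 HCT-116 cells carrying a p53-inducible beta-lactamase reporter were seeded at 4000 cells/well and dosed after 5 h with compound in DMSO (217-fold dilution). After 16 h at 37C, CCF4-AM substrate was added for 2 h, and the 460/530 nm emission ratio was scored as gain-of-signal versus DMSO.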
Cellular tumor antigen p53 (Homo sapiens), sequence (P04637 whole entry, looked up): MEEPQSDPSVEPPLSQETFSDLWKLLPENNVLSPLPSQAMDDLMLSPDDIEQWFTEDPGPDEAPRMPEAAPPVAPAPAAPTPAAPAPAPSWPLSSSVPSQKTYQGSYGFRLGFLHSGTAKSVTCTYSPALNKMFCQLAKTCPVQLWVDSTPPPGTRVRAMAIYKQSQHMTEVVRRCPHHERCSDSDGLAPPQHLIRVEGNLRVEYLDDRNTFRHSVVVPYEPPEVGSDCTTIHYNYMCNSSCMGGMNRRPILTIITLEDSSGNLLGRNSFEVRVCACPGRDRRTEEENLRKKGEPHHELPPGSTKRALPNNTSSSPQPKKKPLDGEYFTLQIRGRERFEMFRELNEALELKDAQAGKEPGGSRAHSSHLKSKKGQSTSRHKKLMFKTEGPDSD

A short description of assay [18]: TOX21_p53_BLA_p5_viability: Viability Assessment in the Tox21 HCT-116 p53 Agonism Beta-lactamase Assay, Phase 5 (AID 2283600). The essentials:
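HCT-116 p53 beta-lactamase reporter cells, 4000/well, were exposed to compound (pin transfer, 217-fold dilution) for 16 hours at 37C. Cellular ATP was read by CellTiter-Glo luminescence after 30 min at room temperature.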

The target in assay [19] is Cellular tumor antigen p53 (Homo sapiens) (UniProt P04637). The assay is described as follows: TOX21_p53_BLA_p4_ratio: Tox21 HCT-116 p53 Agonism Beta-lactamase Assay, Ratio, Phase 4 (AID 2283601). The essentials:
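HCT116 cells carrying an inducible beta-lactamase reporter were plated at 4000 cells/well, rested 5 h, then exposed to compounds in DMSO (217-fold dilution) for 16 h at 37C. CCF4-AM substrate was loaded 2 h at room temperature; 460/530 nm emission ratio scored gain-of-signal versus DMSO.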

The nature of assay [20]: Tanguay_ZF_120hpf_MORT_legacy: (Legacy) Oregon State University Tanguay Lab 120 Hour Post-fertilization zebrafish Assay for Mortality (AID 2283633).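 As to AC50: fitted as increase in binary mortality versus DMSO negative control.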 The essentials:
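Dechorionated Tropical 5D wild-type zebrafish embryos, one per well from 6 hpf, static exposure in 0.64% DMSO at 28C until 120 hpf. Mortality scored as binary by brightfield microscopy at 24 and 120 hpf.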

As a reminder, the AC50 is the concentration giving half of the maximal activity seen.

Values joined by “and” are separate entries in the source; they are usually repeats but may differ in a detail not shown here. Equal values may be shown once. Results filed as inconclusive are left out. Active and inactive are the calls of the source. The calls were made as follows, unless noted: active = hit-call score of the fitted dose curve at least 0.9, where 1 is the maximum; inconclusive = response in the unintended direction; inactive = score below 0.9.

In the case of `CC(=O)[O][Hg][c]1ccccc1`, in [1], the call was inactive. For the same compound, the AC50 in [2] was 17.6 µM (active); in [3], 23 µM (active); in assay [4], 23 µM (active); in assay [5], 27.6 µM (active); in assay [6], 2.11 µM (active); in [7], 32.5 µM (active). The AC50 in assay [8] is 18.4 µM (active); in [9] it was 11.6 µM (active); in assay [10], 0.688 µM (active); in assay [11], 8.24 µM (active); in assay [12], 2.74 µM (active) and 2.65 µM (active) and 3.55 µM (active); in assay [13], 4.84 µM (active) and 12.5 µM (active) and 8.1 µM (active). For the same compound, the AC50 is 254 nM (active) and 422 nM (active) and 682 nM (active) in assay [14]; 1.46 µM (active) and 1.07 µM (active) and 1.23 µM (active) in [15]; 3.63 µM (active) and 4.05 µM (active) and 3.54 µM (active) in assay [16]; 2.9 µM (active) and 2.82 µM (active) and 4.64 µM (active) in [17]; 1.5 µM (active) and 1.56 µM (active) and 2.25 µM (active) in assay [18]; 7.28 µM (active) and 2.97 µM (active) and 7.86 µM (active) in assay [19]. The AC50 in [20] is 0.179 µM (active).
`O=C1C2(Cl)C3(Cl)C4(Cl)C(Cl)(Cl)C5(Cl)C3(Cl)C1(Cl)C5(Cl)C24Cl` (stereo not drawn): the AC50 in assay [1] was 93.5 µM (active); in assay [2] it was 93.5 µM (active); in assay [4], 92.5 µM (active); in assay [6], 9.2 µM (active); in assay [7] it was 15.8 µM (active); in assay [8], 94.7 µM (active). In addition, the AC50 in assay [9] was 92.4 µM (active); in [10], 72.1 µM (active); in assay [12], 73.9 µM (active) and 73.7 µM (active); in assay [13] it was 82.6 µM (active) and 60.4 µM (active); in assay [14] it was 80.6 µM (active) and 78.5 µM (active); in assay [16], 68.4 µM (active) and 66.4 µM (active). Besides, the AC50 in [17] was 83.8 µM (active) and 85 µM (active); in assay [18], 82 µM (active) and 83.7 µM (active); in [19], 83.2 µM (active) and 60.3 µM (active). Further, the compound was called inactive in assay [3], in [5] and in [20].

These data come from PubChem BioAssay (EPA / NIEHS).
